# Screening results: PubChem BioAssay, several laboratories
# Sampled rows, rich in hits. Any-hit rate of the full collection: about 1.9%.
# EBNA-1 inh = blocks EBNA-1 binding to DNA; EBNA-1 DNA binding, fluorescence polarization; inhibition, % at 14.8 µM; 0.34% of 300,000 active; in the data active = inhibition above about 28%
# NR1D1 modulator = Rev-erb alpha (human) modulation; 0.79% of 370,000 active; Rev-erbα–FITC-DNA binding, fluorescence polarization, 90 min; activity, % at 10 µM; P20393;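 active = activity above about 14%, limit read from the data; passing the limit was not always enough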;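 note: 0% = DMSO wells with 35 nM protein and 100% = DMSO wells with 750 nM protein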
# Target sequence (P20393 whole entry, looked up): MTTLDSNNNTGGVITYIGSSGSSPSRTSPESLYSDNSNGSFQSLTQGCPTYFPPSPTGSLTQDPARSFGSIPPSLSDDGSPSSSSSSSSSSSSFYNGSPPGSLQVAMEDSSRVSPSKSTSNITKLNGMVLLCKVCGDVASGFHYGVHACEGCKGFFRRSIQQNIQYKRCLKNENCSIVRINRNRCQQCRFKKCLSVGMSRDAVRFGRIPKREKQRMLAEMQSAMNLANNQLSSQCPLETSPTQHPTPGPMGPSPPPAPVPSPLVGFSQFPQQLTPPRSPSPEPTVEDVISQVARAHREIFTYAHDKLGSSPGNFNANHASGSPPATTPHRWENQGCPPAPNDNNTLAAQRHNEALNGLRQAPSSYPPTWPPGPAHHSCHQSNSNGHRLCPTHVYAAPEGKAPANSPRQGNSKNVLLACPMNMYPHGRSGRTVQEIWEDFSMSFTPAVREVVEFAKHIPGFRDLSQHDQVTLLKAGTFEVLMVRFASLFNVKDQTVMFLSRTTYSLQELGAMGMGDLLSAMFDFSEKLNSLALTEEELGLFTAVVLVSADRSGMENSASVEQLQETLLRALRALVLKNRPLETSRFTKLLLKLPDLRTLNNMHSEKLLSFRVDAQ
# PG9 Ab binder = binds the HIV-1 gp120 antibody PG9. 0.43% of 360,000 active. inhibition, % at 6.7 µM. TR-FRET gp120-PG9 antibody binding; in the data active = inhibition above about 8.5%
# ZTA DNA inh = blocks Epstein-Barr virus ZTA, an EBNA-1 counter-screen. ZTA-DNA binding, fluorescence polarization. inhibition, % at 11 µM. P03206. 0.15% of 320,000 active; in the data active = inhibition above about 33%
# aDG glyco up = alpha-DG glycosylation activation; AID 624168; 0.22% of 360,000 active; Pro5-aDG cells, alpha-DG glycosylation AlphaScreen (IIH6); 0% Pro5, 100% B10-LARGE cell signal; activation, % at 10 µM;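 active = activation of at least 8% versus controls, or a plate z-score of at least 8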;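 note: Pro5 are CHO cells carrying HIG-tagged alpha-DG that lacks glycosylation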
# p47phox inh = p47phox (human) inhibition; p47phox/p22phox peptide binding, fluorescence polarization, 2 h; 0.53% of 220,000 active; inhibition, % at 24.7 µM;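 active = inhibition above about 30%, limit read from the data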;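 note: 0% = p47phox with labelled peptide and 100% = labelled peptide alone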
# PG9 binder conf = PG9 antibody binding, confirmed. shares compounds with PG9 Ab binder. 90% of 1,500 active. TR-FRET PG9 antibody binding, biochemical. inhibition, % at 6.7 µM; in the data active = inhibition above about 9%
# PGV04 counter = PGV04 control antibody binding, counter-screen; TR-FRET PGV04 antibody-gp120 binding, biochemical; shares compounds with PG9 Ab binder; 95% of 1,500 active; inhibition, % at 6.7 µM; in the data active = inhibition above about 9.5%
# Starred values were filed as active, the others as inactive; / = no result given.
SMILES,EBNA-1 inh,NR1D1 modulator,PG9 Ab binder,ZTA DNA inh,aDG glyco up,p47phox inh,PG9 binder conf,PGV04 counter
CCOC(=O)N1CCN(C(=O)CCCCCn2c(=S)[nH]c3cc4c(cc3c2=O)OCO4)CC1,0,1,8.7*,0,0,-9,3,16*
Cc1cc(OC(=O)c2cc(Cl)ccc2Cl)c([N+](=O)[O-])c(=O)[nH]1,0,4,30*,11,0,/,7,11*
Cc1cc(N2C(=O)C(O)=C(C(=O)c3ccc(C)o3)C2c2cccc(Cl)c2)no1 (stereo not given),/,-2,8.7*,/,0,/,17*,24*
CCN1/C(=C2/SC(=S)N(C)C2=O)C=Cc2cc(C)ccc21,-4,2,-4,0,0,/,/,/
CC(=O)O[C@H]1CC2CCC3C(CC[C@@]4(C)C3C[C@H]([N+]3(C)CCCCC3)[C@@H]4OC(C)=O)[C@@]2(C)C[C@@H]1[N+]1(C)CCCCC1 (stereo not given in full),/,-6,/,/,/,/,/,/
Cc1cc(N2C(=O)C(O)=C(C(=O)c3cc4ccccc4o3)C2c2cccc(Cl)c2)no1 (stereo not given),5,-2,27*,10,0,/,40*,56*
CC1CCC2(CC1)CCN(CCCOC(=O)NCc1ccc(Cl)cc1)C2=O (stereo not given),/,5,/,/,/,/,/,/
COc1cccc(C(=O)Nc2cc(C(=O)NCc3ccc(C)cc3)ccc2N2CCC3(CC2)CC(c2ccccc2)=NO3)c1,18,2,11*,4,0,/,4,6
N#Cc1cn(-c2ccccc2)nc1-c1ccc2c(c1)OCCO2,-6,21,24*,12,0,0,20*,28*
CCOC(=O)[C@]12CCCCC/C=C\1N(CCc1ccc(Cl)cc1)C(=O)[C@H]2CC(=O)N1CCN(C(=O)c2ccco2)CC1,/,-5,/,/,/,/,/,/
CC(C)C[C@@H]1NC(=O)[C@H]2C[C@]3(c4ccccc4)c4ccccc4N[C@H]3N2C1=O,/,-1,/,/,/,/,/,/
CC(=O)c1cc(-c2ccccc2)n(CC(=O)NCc2cccs2)c1C,13,14,12*,11,0,0,14*,22*
COc1cccc(C2/C(=C(\O)c3ccc4c(c3)OCCO4)C(=O)C(=O)N2CC2CCCO2)c1 (stereo not given),/,1,9.2*,/,0,/,16*,20*
O=C(NC1CCCCN(Cc2cccc(Cl)c2)C1=O)c1ccccn1 (stereo not given),/,8,/,/,/,/,/,/
Cc1ccc(SCCC(=O)Nc2ccc(OCc3ccccc3)cc2)cc1,3,3,9.2*,18,0,-16,15*,19*
O=C(NCc1ccccc1)c1cnc(Cc2c[nH]c3ccccc23)c(I)c1,/,2,-2,/,2,/,/,/
Cc1ccc2nc(-c3ccc(SCC(=O)Nc4nnc(C)s4)nc3)[nH]c2c1,19,2,-2,0,0,7,/,/
COc1cccc(NC(=O)Nc2nc3ncccn3c2-c2ccc(F)c(F)c2)c1,/,8,/,/,/,/,/,/
COc1cccc(N2C(=NC(=O)c3ccccc3)SC3CS(=O)(=O)CC32)c1 (stereo not given),11,9,11*,3,0,/,10*,14*
CCOC(=O)c1c(C)[nH]c(C(=O)COC(=O)c2ccc(F)c(S(=O)(=O)N3CCOCC3)c2)c1C,0,16,17*,-11,0,-11,29*,40*
Cc1ccc(CNC(=O)CSc2nc(C)cc(C)c2C#N)cc1,-2,14,58*,-9,0,-12,39*,45*
COc1ccc(-c2csc3nc[nH]c(=O)c23)cc1OC,-13,0,-1,-20,0,/,/,/
CC(=O)c1cccc(NC(=O)CSc2nnc(-c3ccc(S(=O)(=O)N4CCCC4)cc3)o2)c1,14,8,31*,-2,0,4,37*,46*
CC(=O)c1sc(C(C)(C)C)cc1NC(=O)CCC(=O)O,1,1,10*,5,0,7,19*,23*
COC(=O)c1c(NC(=S)Nc2ccc(C(=O)N3CCOCC3)cc2)sc2c1CCC2,1,5,10*,-6,0,-30,5,6
SMILES,EBNA-1 inh,NR1D1 modulator,PG9 Ab binder,ZTA DNA inh,aDG glyco up,p47phox inh,PG9 binder conf,PGV04 counter
O[C@@H](COc1cccc2ncccc12)CN1CCN(C2c3ccccc3[C@@H]3[C@H](c4ccccc42)C3(F)F)CC1 (stereo not given in full),/,-2,/,/,/,/,/,/
Cn1cc(C2(c3c[nH]c4ccccc34)CCN(C(=O)OC(C)(C)C)CC2)c2ccccc21,/,15,/,/,/,/,/,/
O=C(O)c1cccc(N2C(=O)c3cc4cccc(Br)c4cc3C2=O)c1,-9,5,14*,-9,0,/,16*,22*
Cc1cc(C)c(C#N)c(SCC(=O)Nc2cc(C)on2)n1,/,6,0,/,0,/,/,/
COc1ccc(-c2cn3c(C)c(C(=O)Nc4cc(NC(C)=O)ccc4OC)sc3n2)cc1,3,-4,12*,9,0,-1,9.8*,31*
NC(=O)c1sc2nc3c(c(-c4ccco4)c2c1N)CCC3,-9,-6,0,-6,0,-13,/,/
COc1cc(NC(=O)c2ccccn2)ccc1NC(=O)c1ccccc1Cl,/,-5,/,/,/,/,/,/
CCOC(=O)C1(C(=O)OCC)Cc2c([nH]c3ccccc23)[C@]2(N1)C(=O)N(C)c1ccc(Br)cc12,/,1,/,/,/,/,/,/
C=CCOc1cccc(C2C(C(=O)c3cc4ccccc4o3)=C(O)C(=O)N2c2cc(C)on2)c1 (stereo not given),19,-3,17*,12,0,/,22*,35*
CCCCn1nnc(NC(=O)c2sc3cc(Cl)ccc3c2Cl)n1,-21,-3,14*,5,0,-6,26*,36*
O=c1c2cc3cccnc3nc2ncn1CCc1c[nH]c2ccccc12,/,1,/,/,/,/,/,/
Cc1ccc(-n2c(SCC(=O)Nc3ccc(Oc4ccccc4)cc3)nnc2-c2ccco2)cc1,/,-5,/,/,/,/,/,/
O=c1[nH]c(SCc2nc3ccccc3n2Cc2ccccc2)nc2ccccc12,10,3,13*,13,0,-3,24*,30*
CCCN1C(=O)C2(C(C(=O)c3ccc(C)o3)=C(O)C(=O)N2CCCOC)c2ccccc21 (stereo not given),-6,0,9.2*,-2,0,-9,18*,22*
O=C(O)C1CCN(c2nc(-c3ccccc3)c3cc(Br)ccc3n2)CC1,-6,1,15*,5,0,/,17*,36*
